# Test results from PubChem BioAssay.
# Activity calls are given as the source filed them. Unless noted, no stated cut-off is given here; in the data, active means inhibition above about 80%; inactive means the rest.
# Key:
# [1] = growth inhibition, single agent or in combination, cell-based, chromothripsis tumors, cisplatin or BGB combos (AID 1671449); settings: LFS_MB_P medulloblastoma cells;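 further: cells exposed for 96 hours; 0% = vehicle DMSO and 100% = killing by high DMSO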
# [2] = growth inhibition, single agent and combos, cell-based, chromothripsis tumors, cisplatin or BGB combos (AID 1671450); settings: HDN33 neuroblastoma cells, stronger effect = higher value;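 further: cells exposed to compound for four days; 0% = vehicle DMSO and 100% = cell killing by high DMSO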
# [3] = growth inhibition, single agents and combos, ICB984, cell-based, cisplatin or BGB combos, synergistic combos for chromothripsis tumors (AID 1671451; call rule not given here;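 further: cells exposed for 96 hours before readout; 0% = vehicle DMSO and 100% = killing by high DMSO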); settings: ICB984 medulloblastoma cells, drug combinations, stronger effect = higher value
# [4] = growth inhibition, single agents and combos, LFS_MB_1R, cell-based, cisplatin or BGB combos, synergistic combos for chromothripsis tumors (AID 1671452); settings: LFS_MB_1R medulloblastoma cells, stronger effect = higher value;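 further: cells exposed for 96 hours before readout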
# [5] = growth inhibition, single agents and combos, HTB85, cell-based, BGB or cisplatin IC20 combos, synergistic combos for chromothripsis tumors (AID 1671453); settings: HTB85 osteosarcoma cells, drug combinations, stronger effect = higher value;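 further: cells exposed for 96 hours before readout; 0% = vehicle DMSO and 100% = high DMSO killing control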
# [6] = growth inhibition, single agents and combos, CRL2098, cell-based, BGB or cisplatin IC20 combos, synergistic combos for chromothripsis tumors (AID 1671454); settings: CRL2098 osteosarcoma cells, drug combinations, stronger effect = higher value;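 further: cells exposed for 96 h before readout; 0% = vehicle DMSO and 100% = killing by high DMSO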
# [7] = growth inhibition, single agents and combos, HD-MB03, cell-based, BGB or cisplatin IC20 combos, synergistic combos for chromothripsis tumors (AID 1671455; in the data active means inhibition above about 83%;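 further: 0% = vehicle DMSO and 100% = high DMSO as cytotoxic control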); settings: HD-MB03 medulloblastoma cells, stronger effect = higher value
# [8] = growth inhibition, single agents and combos, UWB1.289, cell-based, BGB or cisplatin combos, synergistic combos for chromothripsis tumors (AID 1671456); settings: UWB1.289 ovarian carcinoma cells, stronger effect = higher value;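 further: cells exposed to compound for four days; 0% = vehicle DMSO and 100% = killing by high DMSO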
# [9] = growth inhibition, single agents and combos, LFS_MB_2R, cell-based, cisplatin combos, synergistic combos for chromothripsis tumors (AID 1671457); settings: LFS_MB_2R medulloblastoma cells, stronger effect = higher value;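 further: cells exposed to compound for four days before readout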
# [10] = growth inhibition, MDA-MB-436, cell-based, BGB or cisplatin combos, synergistic combos for chromothripsis tumors (AID 1671458; call rule not given here;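 further: cells exposed for 96 hours; 0% = vehicle DMSO and 100% = killing by high DMSO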); settings: MDA-MB-436 breast carcinoma growth inhibition, drug combinations, stronger effect = higher value
# [11] = UWB1.289_BRCA1 ovarian cancer growth, cell-based, BGB or cisplatin combinations (AID 1671459); settings: UWB1.289 BRCA1 ovarian carcinoma, drug combinations, stronger effect = higher value
# [12] = drug combination toxicity in non-malignant astrocytes – cell-based, BGB or cisplatin IC20 combos, cytotoxicity control for chromothriptic childhood tumor combination screen (AID 1671460); settings: Human astrocytes, viability inhibition, drug combinations, at 0.5 µM, stronger effect = higher value;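 further: cells exposed to compounds for 96 hours before viability readout; 0% = vehicle and 100% = killing control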
# [13] = BT084 cell growth, single and combined drugs, ICGC_MB145, cisplatin and BGB IC40 combos (AID 1671461); settings: BT084 medulloblastoma cells, drug combinations, stronger effect = higher value;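 further: cells exposed to drugs for 96 hours; 0% = vehicle DMSO and 100% = high DMSO full killing control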
# [14] = RCMB18 cell growth, single agent and combined, cisplatin and BGB IC40 combos (AID 1671462); settings: RCMB18 medulloblastoma cells, stronger effect = higher value;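 further: cells exposed to compound for four days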
# [15] = CRL1545 cell growth, single agent and combined, cisplatin and BGB IC20 combos (AID 1671464); settings: CRL1545 osteosarcoma cells, stronger effect = higher value;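 further: cells exposed to compound for 96 hours before readout; 0% = vehicle DMSO and 100% = high DMSO killing control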
# [16] = measured here: combination with BGB IC40, at 0.05 µM
# [17] = measured here: with BGB IC20 combination, at 0.5 µM
# [18] = measured here: with cisplatin IC20 combination, at 0.5 µM
# [19] = measured here: combination with cisplatin, at 0.5 µM
# [20] = measured here: combination with cisplatin, at 5 µM
compound,measurement,setting,value
NC(=O)c1cccc2cn(-c3ccc(C4CCCNC4)cc3)nc12 (stereo not drawn),inhibition,"[1]; at 0.5 µM, stronger effect = higher value",-22.2% (inactive)
same,inhibition,"[1]; measured here: combination with BGB IC20, at 0.005 µM",9.92%
same,inhibition,"[1]; measured here: combination with BGB IC40, at 0.005 µM",-8.03%
same,inhibition,[1]; [16],-6.95%
same,inhibition,"[1]; measured here: combination with cisplatin, at 0.5 µM, stronger effect = higher value",-37.4%
same,inhibition,"[1]; measured here: combination with cisplatin, at 5 µM, stronger effect = higher value",-29.2%
same,inhibition,"[2]; BGB combo, at 5 µM",-13.1%
same,inhibition,[2]; at 0.5 µM,-12.8% (inactive)
same,inhibition,"[2]; cisplatin combo, at 5 µM",28.2%
same,inhibition,[2]; [17],-14.6%
same,inhibition,[2]; [18],-19.6%
same,inhibition,"[2]; single agent, at 5 µM",44.3%
same,inhibition,"[3]; BGB IC20 combo, at 0.005 µM",-10.7%
same,inhibition,"[3]; BGB IC40 combo, at 0.005 µM",-50.8%
same,inhibition,"[3]; BGB IC40 combo, at 0.05 µM",-43.2%
same,inhibition,[3]; at 0.5 µM,-25.3% (inactive)
same,inhibition,"[3]; cisplatin combo, at 0.05 µM",-48.9%
same,inhibition,"[3]; cisplatin combo, at 0.5 µM",-42.4%
same,inhibition,"[3]; cisplatin combo, at 5 µM",-33%
same,inhibition,"[3]; measured here: 5 uM single agent, at 5 µM",-12.1%
same,inhibition,[4]; at 0.5 µM,-17.8% (inactive)
same,inhibition,[4]; [16],-23.5%
same,inhibition,[4]; [19],-55.4%
same,inhibition,[4]; [20],-54.7%
same,inhibition,[5]; at 0.5 µM,-22% (inactive)
same,inhibition,"[5]; measured here: with BGB IC20, at 0.5 µM",-26.2%
same,inhibition,"[5]; measured here: with BGB IC20, at 5 µM",-8.36%
same,inhibition,"[5]; measured here: with cisplatin IC20, at 0.5 µM",-25.1%
same,inhibition,"[5]; measured here: with cisplatin IC20, at 5 µM",8.74%
same,inhibition,"[5]; single agent, at 5 µM",31.7%
same,inhibition,[6]; at 0.5 µM,-34.1% (inactive)
same,inhibition,"[6]; measured here: combination with BGB at IC20, at 0.5 µM",-52.1%
same,inhibition,"[6]; measured here: combination with cisplatin at IC20, at 0.5 µM",-0.058%
same,inhibition,[7]; at 0.5 µM,-5.6% (inactive)
same,inhibition,"[7]; measured here: combo with BGB at IC20, at 0.5 µM",-17.4%
same,inhibition,"[7]; measured here: combo with cisplatin at IC20, at 0.5 µM",6.18%
same,inhibition,[8]; at 0.5 µM,-3.23% (inactive)
same,inhibition,"[8]; measured here: inhibition with BGB combination, at 0.05 µM",2.85%
same,inhibition,"[8]; measured here: inhibition with cisplatin combination, at 0.05 µM",-19.1%
same,inhibition,[9]; at 0.5 µM,-4.32% (inactive)
same,inhibition,[9]; [19],-10.3%
same,inhibition,[9]; [20],-4.18%
same,inhibition,[10]; at 0.5 µM,13.9% (inactive)
same,inhibition,"[10]; measured here: BGB combination, at 0.5 µM",-2.85%
same,inhibition,"[10]; measured here: BGB combination, at 5 µM",-6.33%
same,inhibition,"[10]; measured here: cisplatin combination, at 0.5 µM",15.6%
same,inhibition,"[10]; measured here: cisplatin combination, at 5 µM",32.2%
same,inhibition,"[11]; BGB combination, concentration series, at 5 µM",-5.8%
same,inhibition,[11]; at 0.5 µM,0.96% (inactive)
same,inhibition,"[11]; cisplatin combination, concentration series, at 5 µM",23.7%
same,inhibition,[12],-10.9% (inactive)
same,inhibition,[12]; measured here: combo with BGB IC20,-10.9%
same,inhibition,[12]; measured here: combo with cisplatin IC20,-15.8%
same,inhibition,[13]; at 0.5 µM,-8.13% (inactive)
same,inhibition,"[13]; cisplatin combination, at 0.5 µM",-15.8%
same,inhibition,"[13]; cisplatin combination, at 5 µM",-1.06%
same,inhibition,"[13]; measured here: BGB IC40 combination 0.05 uM, at 0.05 µM",4.73%
same,inhibition,"[13]; single agent, at 5 µM",-30.1%
same,inhibition,[14]; at 0.5 µM,-4.94% (inactive)
same,inhibition,"[14]; cisplatin combo, at 5 µM",-39.1%
same,inhibition,"[14]; measured here: BGB IC40 combination, at 0.05 µM",-13.7%
same,inhibition,[14]; [19],-10.1%
same,inhibition,"[14]; single agent, at 5 µM",-43.2%
same,inhibition,[15]; at 0.5 µM,-29.8% (inactive)
same,inhibition,[15]; [17],-55.3%
same,inhibition,[15]; [18],-17%
same,inhibition,"[15]; single agent, at 0.05 µM",-35.4%
same,inhibition,"[15]; single agent, at 5 µM",30.1%
